Results as given in paper PMC4552634, “A New Set of Chemical Starting Points with Plasmodium falciparum Transmission-Blocking Potential for Antimalarial Drug Discovery” (PLoS ONE, 2015).
Hit rate of the full screen: of about 13,000 compounds, about 3,200 (25%) showed an effect of 50% or more. The list shows a part of the results.

What follows are compounds tested on P. falciparum stage V gametocytes. Conditions: 48 h, 5 µM; inhibitor.
Set-up: BacTiter-Glo ATP luminescence viability of purified stage V gametocytes in 384-well plates, per cent inhibition versus DMSO
With `Cc1cnc(NCC2CCCCC2)nc1N[C@@H](CO)C(=O)Nc1ccccc1` [TCMDC-134859] the “% Inhibition” value was -15.9%. In the case of `NC(N)=NC(=O)Nc1cc(Br)c(Br)c(Br)c1` [TCMDC-137506], the “% Inhibition” value was -8.388%. For `Cc1cc(NC(=O)c2ccco2)ccc1OC1CCN(Cc2ccc(F)cc2)CC1` [TCMDC-133749], the “% Inhibition” value was 42.56%. `O=C1COC(c2ccccc2)(c2ccccc2)CN1CC1CCN(Cc2ccc(O)cc2Cl)C1` (stereo not drawn) [TCMDC-136338] was tested, and the “% Inhibition” value was 44.26%. In the case of `C[C@H](NC(=O)c1c(CN2CCC(N3CCCCC3)CC2)c(-c2ccccc2)nc2cc(O)ccc12)C1CCCCC1` [TCMDC-140408], the “% Inhibition” value was 25.99%. `COc1cc2nc(N(C)C3CCN(Cc4ccccc4)CC3)nc(N)c2cc1OC` [TCMDC-131894] was tested, and the “% Inhibition” value was 19.02%. For `Clc1ccc(OCCC2CCN(CCCCCCN3CCCCC3)CC2)cc1Cl` [TCMDC-138982], the “% Inhibition” value was 100.1%. With `COc1ccc(NC(=O)[C@H](Cc2ccccc2)Nc2nc(NCCN3CCCC3)ncc2C)cc1` [TCMDC-134860] the “% Inhibition” value was 27.32%. `CC1(C)NC(N)=NC(=N)N1OCc1ccc(-c2ccccc2)cc1` [TCMDC-131591] was tested, and the “% Inhibition” value was -7.815%. For `O=C1C(c2ccccc2)=C(Nc2ccc([N+](=O)[O-])cc2)c2ccccc21` [TCMDC-125490], the “% Inhibition” value was 10.18%. With `CC1CCCN(Cc2cc(Cl)cc(Cl)c2O)C1` (stereo not drawn) [TCMDC-125392] the “% Inhibition” value was 14.71%. For `COc1ccc2c(=O)c(Br)c(C)[nH]c2c1` [TCMDC-137426], the “% Inhibition” value was 72.62%. In the case of `CC(=O)Nc1ccc(CN2CCC(NC(=O)c3ccc(-c4cccc(Cl)c4)s3)CC2)cc1` [TCMDC-134334], the “% Inhibition” value was 14.56%. In the case of `CCCN1CCN(CCCCNc2c3ccccc3nc3ccccc23)CC1` [TCMDC-137576], the “% Inhibition” value was 93%. For `C[C@@H](CC1CCCCC1)OC(=O)N[C@H]1CCN(C#N)C1` [TCMDC-138496], the “% Inhibition” value was 45.07%. In the case of `CCCc1cc(NCC)nc(Nc2ccc(F)cc2)n1` [TCMDC-134011], the “% Inhibition” value was 18.21%. `CCCNCc1ccc(-c2ccc(CN(CCOC)C(=O)c3cnc(C)cn3)cc2)nc1` [TCMDC-141534] was tested, and the “% Inhibition” value was 98.71%. For `CC(C)CNCc1ccc(-c2ccccc2CN(C(=O)NCCc2ccccc2)C2CCN(Cc3ccccc3)CC2)cc1` [TCMDC-140609], the “% Inhibition” value was 78.77%. `CN1CCCN(Cc2ccc(-c3cccc(NC(=O)c4cccc(F)c4)c3)cc2)CC1` [TCMDC-132646] was tested, and the “% Inhibition” value was -5.89%. In the case of `Fc1ccc(NC(=S)NN=Cc2ccccn2)cc1` [TCMDC-125521], the “% Inhibition” value was 108.6%. With `COc1ccc2nccc(N3CCCN(CCNCc4ccc5c(n4)NC(=O)CS5)CC3)c2n1` [TCMDC-134640] the “% Inhibition” value was 33.98%. In the case of `COc1cc(C(=O)NC2CC(C)(C)NC(C)(C)C2)ccc1-c1cc2cc(Cl)c(Cl)cc2[nH]1` [TCMDC-139693], the “% Inhibition” value was -5.047%. `COc1cc(NCCCCCNc2cc(Cl)nc3ccccc23)nc2ccccc12` [TCMDC-139303] was tested, and the “% Inhibition” value was -22.5%. With `CCOc1ccc(NC(=O)c2ccc(CN3CCCN(Cc4cccc(O)c4)CC3)cc2)cc1` [TCMDC-136436] the “% Inhibition” value was 8.028%. For `CCn1cc(C=C2Oc3c(ccc(O)c3CN3CCCCC3C)C2=O)c2ccccc21` (stereo not drawn) [TCMDC-124886], the “% Inhibition” value was 27.57%. For `CCCN(CCC)C(=S)N=Nc1c(O)[nH]c2ccccc12` [TCMDC-138078], the “% Inhibition” value was -20.57%. With `Clc1ccc(Sc2cncnc2N2CCOCC2)cc1` [TCMDC-137279] the “% Inhibition” value was 19.11%. In the case of `O=c1cc(NCCCNCc2ccc(Cl)c(Cl)c2)[nH]c2ccc(C(F)(F)F)cc12` [TCMDC-139407], the “% Inhibition” value was 4.234%. With `c1ccc(CNCc2cccc(-c3csc(-c4nc5ccccc5[nH]4)c3)c2)cc1` [TCMDC-132715] the “% Inhibition” value was -5.062%. For `CCCCCCCCCN(CCC)C(=O)[C@@H]1OC(C(=O)OC(c2ccccc2)c2ccccc2)=C[C@H](NC(=O)OC(C)(C)C)[C@H]1NC(C)=O` [TCMDC-132020], the “% Inhibition” value was -25.5%. With `Cc1ccn2c(N(Cc3ccccc3)C(=O)c3ccc(Cl)c(Cl)c3)c(-c3ccccc3)nc2c1` [TCMDC-141396] the “% Inhibition” value was -15.83%. For `Nc1ncc(-c2ccc3nccc(-c4ccncc4)c3c2)cc1S(=O)(=O)N1CCOCC1` [TCMDC-134180], the “% Inhibition” value was 94.06%. In the case of `CN(C)c1ccc(CN2CCC(NC(=O)c3ccc(-c4cccc(C(F)(F)F)c4)s3)CC2)cc1` [TCMDC-134325], the “% Inhibition” value was -44.98%. With `CN1CCN(c2ccnc3ccc(NC(=O)Cc4cccc(Cl)c4Cl)cc23)CC1` [TCMDC-139274] the “% Inhibition” value was -28.12%. In the case of `Cc1cc(Nc2ccccc2)nc(NCCOc2ccccc2)n1` [TCMDC-137574], the “% Inhibition” value was 48.49%. `O=C(N[C@H]1CCN(Cc2ccc(OCCN3CCNCC3)c3ccccc23)C1)c1ccc(Cl)c(Cl)c1` [TCMDC-140269] was tested, and the “% Inhibition” value was 83.44%. In the case of `CC1CCc2sc(-c3nnc(SC(C)C(=O)N4CCCC4)o3)cc2C1` (stereo not drawn) [TCMDC-124867], the “% Inhibition” value was 8.673%. For `CCc1c[nH]c2c(N(c3ccccc3)S(C)(=O)=O)cc(C(=O)N[C@@H](Cc3ccccc3)[C@H](O)CNC(C)(C)CCCC(C)C)cc12` [TCMDC-135319], the “% Inhibition” value was 124.7%. In the case of `Cc1[nH]c(C)c(-c2ccc(-c3cccc(Cl)c3)nc2)c(=O)c1Cl` [TCMDC-136300], the “% Inhibition” value was 76.37%. For `CC(=O)Nc1ncc(C(=O)Nc2cccc(-c3cccc(-c4nc5ccc(F)cc5[nH]4)c3)c2)s1` [TCMDC-136914], the “% Inhibition” value was -0.106%. `CCN(CC)CCN(Cc1ccc(-c2ccc(C(F)(F)F)cc2)cc1)C(=O)Cn1nc(-c2ccc(C(F)(F)F)cc2)ccc1=O` [TCMDC-141575] was tested, and the “% Inhibition” value was 69.38%. `O=C(NCCCCN1CCC(O)(c2ccc(Cl)cc2)CC1)c1ccc(Br)cc1` [TCMDC-131982] was tested, and the “% Inhibition” value was -5.43%. For `O=S(=O)(NCCN1CCCC1)c1cccc(-c2cccc(CNCCc3cccs3)c2)c1` [TCMDC-132378], the “% Inhibition” value was 78.26%. In the case of `Cc1cc(C(=O)Nc2ccc3c(c2)CCN3C2CCN(Cc3cc(F)cc(F)c3F)C2)no1` (stereo not drawn) [TCMDC-135083], the “% Inhibition” value was 0.2789%. In the case of `O=C(Nc1ccc(Cl)cc1)Nc1ccc(Cn2ncc(N3CCCNCC3)c(Cl)c2=O)cc1` [TCMDC-133331], the “% Inhibition” value was -14.26%.
